This is a sample that favours compounds with a hit; in the whole collection about 31% have one here.
CYP2C19 inh = human CYP2C19 inhibition. 96,000 compounds, 21% hits. inhibition, % at 5 µM. CYP2C19 Supersomes, luciferin-H EGE luminescence, 30 min;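 active = CYP2C19 inhibition above a set limit at 5 µM in the primary screen, cut at about 50% in these data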;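 also: plate controls were negative control wells for no effect and 2.5 mM tranylcypromine positive control for full effect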
CYP2C9 act = CYP2C9 (human) activation; P11712; recombinant CYP2C9, luciferin-H conversion, luminescence; stronger effect = higher value; factor 1 = untreated enzyme, 0 = blocked; activation factor at 5 µM; 96,000 compounds, 1.4% hits; AID 1024;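 active = activation factor of 2 or more for CYP2C9 at a 5 µM dose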;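 also: 0 = sulfaphenazole-blocked wells and 1 = vehicle-only wells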
Target sequence (P11712 whole entry, looked up): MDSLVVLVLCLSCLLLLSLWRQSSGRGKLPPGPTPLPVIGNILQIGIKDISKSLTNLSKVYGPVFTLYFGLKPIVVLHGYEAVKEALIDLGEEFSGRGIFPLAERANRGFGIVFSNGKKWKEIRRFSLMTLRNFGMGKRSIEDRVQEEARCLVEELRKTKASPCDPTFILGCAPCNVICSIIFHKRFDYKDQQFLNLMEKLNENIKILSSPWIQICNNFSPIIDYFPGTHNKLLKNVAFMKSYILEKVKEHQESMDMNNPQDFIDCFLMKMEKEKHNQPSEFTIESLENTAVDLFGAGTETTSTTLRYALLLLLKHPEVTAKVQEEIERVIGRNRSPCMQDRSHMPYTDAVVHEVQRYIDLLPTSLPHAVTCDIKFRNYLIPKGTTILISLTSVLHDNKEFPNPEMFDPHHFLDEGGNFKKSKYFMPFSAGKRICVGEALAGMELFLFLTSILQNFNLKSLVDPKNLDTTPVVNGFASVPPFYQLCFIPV
PLAP act = activators of human placental alkaline phosphatase; P05187; activation fold at 20 µM; purified PLAP enzyme, luminescent substrate read-out; stronger effect = higher value; 96,000 compounds, 1.2% hits; in the data active = activation fold above about 2
CYP2C9 inhib = human CYP2C9 inhibition; CYP2C9 Supersomes, luciferin-H conversion, luminescence; inhibition, % at 5 µM; P11712; 96,000 compounds, 20% hits;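 active = blocking of liver enzyme CYP2C9 beyond about 50% at 5 µM, limit read from the data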
CYP2C19 activ = activators of human cytochrome P450 2C19. P33261. recombinant CYP2C19, luciferin-H EGE luminescence; stronger effect = higher value; 0 = fully inhibited enzyme, 1 = untreated enzyme. activation factor at 5 µM. 96,000 tested, under 10 active. AID 1025;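 active = activation factor of at least 2 at 5 µM in the primary screen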;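 also: 0 = wells with 2.5 mM tranylcypromine and 1 = vehicle-only wells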
* hit, by the source's call.

SMILES	CYP2C19 inh	CYP2C9 act	PLAP act	CYP2C9 inhib	CYP2C19 activ
Cc1cccc(NC(=O)CC2Nc3cccc4cccc(c34)NC2=O)c1 (stereo not drawn)	41	0.7	1	26	0.6
CCOC(=O)N1CCN(C(=O)C(NS(=O)(=O)c2cccc3nsnc23)c2ccccc2)CC1 (stereo not drawn)	-9	0.3	1.3	73*	1.1
Cc1ccc(NC(=S)NCC2CCCO2)cc1 (stereo not drawn)	23	1.1	1	-14	0.8
O=C(CC1(O)C(=O)N(Cc2ccccc2Cl)c2ccccc21)c1ccco1 (stereo not drawn)	43	1.3	0.8	-33	0.6
Cc1ccc2nc(-c3ccccc3Cl)cc(C(=O)Nc3cc(C)on3)c2c1	82*	0	1.3	99*	0.2
Nc1c(-c2ccccc2)n[nH]c1-c1ccccc1	75*	0.6	0.8	40	0.3
COc1ccc(/C=N/n2c(C)cc(C)c(C(N)=O)c2=O)cc1	-1	1	0.8	0	1
CC(Oc1ccc(-c2ccccc2)c(F)c1)c1ccn(S(=O)(=O)c2ccc(Br)cc2)n1 (stereo not drawn)	58*	0.3	0.8	71*	0.4
Cc1ccccc1C(=O)N/N=C/c1ccc(OCC(=O)N2CCCCC2)cc1	-1	0.8	1.2	24	1
CCCC(=O)NCCCc1nc2ccccc2n1C(C)C	7	1.4	0.9	-41	0.9
CCC(NC(=O)c1cccc(Cn2cc([N+](=O)[O-])cn2)c1)c1ccc(C(C)C)cc1 (stereo not drawn)	44	0	1.4	96*	0.6
O=c1c(F)cn(C2CCCO2)c(=O)n1Cc1c(Cl)cccc1Cl (stereo not drawn)	66*	0.7	1	33	0.3
CN(C)S(=O)(=O)c1ccc(NC(=O)N2CCN(c3ccccc3Cl)CC2)cc1	-1	1	1	-5	1
CCOC(=O)C(NCCCO)c1ccccc1 (stereo not drawn)	6	1	1.1	5	0.9
COc1ccc(F)c(C2C(C#N)=C(N)Oc3n[nH]c(C(C)(C)C)c32)c1 (stereo not drawn)	70*	0.6	1	42	0.3
COc1cc(CNC2CCCC2)cc(Cl)c1OCc1ccc(F)cc1	95*	0.7	1.6	31	0
COc1ccccc1C1CC(c2ccccc2)Nc2ncnn21 (stereo not drawn)	87*	0.6	1.2	37	0.1
CS(=O)(=O)N(CC(=O)N1CCc2ccccc2C1)Cc1ccc(Cl)cc1	88*	0.2	1.7	85*	0.1
Cn1nc(-c2ccc(N3CCCCC3)c(NC(=O)c3ccco3)c2)c2ccccc2c1=O	59*	0	1.5	96*	0.4
CCCCCOP(=O)(OCCCCC)C1(NS(=O)(=O)c2ccccc2)C=CC(=O)c2ccccc21 (stereo not drawn)	8	0.4	1.1	56*	0.9
Cc1cccc(N2CCN(C(=O)C3CCN(S(=O)(=O)c4cccnc4)CC3)CC2)c1C	14	0.8	1.4	20	0.9
CCCc1ccc(C(=O)CCC(=O)O)cc1	9	0.9	1.2	8	0.9
Cc1cc(=O)oc2c1c(C)nn2-c1nn[nH]n1	-9	1.1	0.9	-7	1.1
COCCNC(=O)c1ccccc1NS(=O)(=O)c1ccc(Br)s1	72*	0.1	1.4	91*	0.3
Cc1ccc(-c2ccc(/C=N/n3cnnc3)o2)cc1Cl	64*	0.4	0.9	61*	0.4
SMILES	CYP2C19 inh	CYP2C9 act	PLAP act	CYP2C9 inhib	CYP2C19 activ
N#Cc1c(NC(=O)CSc2nc(-c3ccco3)cc(C(F)(F)F)n2)sc2c1CCCC2	1	0.8	0.8	24	1
O=C(Nc1nnc(SCc2ccc(Cl)cc2)s1)C1CCCO1 (stereo not drawn)	49	0.3	1.3	73*	0.5
CCOC(=O)N1CCN(CCC(=O)Nc2ccc(C)c(Br)c2)CC1	21	0.9	1.3	15	0.8
Cc1nc2c(-c3ccc(F)cc3)c(C)nn2c(N2CCOCC2)c1C	44	0.7	1	35	0.6
O=C(Nc1ccc2nsnc2c1)c1cccs1	55*	0.8	0.9	22	0.4
O=C(NC1CC1)c1ccc2c(c1)ncn2C1CCCC1	0	0.9	0.8	10	1
COc1ccccc1NS(=O)(=O)c1ccc(O)c(C(N)=O)c1	100*	0.9	1.1	14	0
COc1cc(OC)cc(C(=O)NCCNC(=O)c2ccccc2)c1	53*	0.5	0.9	46	0.5
COc1ccc(CCNC(C)=O)cc1	-5	1.1	0.9	-11	1
Cc1noc(NS(=O)(=O)c2ccc(NC(=O)c3ccc(Br)o3)cc2)c1C	-2	0.9	1.1	9	1
Fc1ccccc1CSc1nc2ccccc2[nH]1	100*	0.2	1	85*	0
Cc1coc2c(C)c3oc(=O)c4c(c3cc12)CCCC4	42	0.5	0.9	47	0.6
O=C(Oc1ccc2c(c1)OCC2=O)c1ccccc1	-9	1.1	1.1	-6	1.1
Cc1ccc(-c2nc3ccccc3[nH]2)cc1NC(=O)c1ccco1	19	0.6	1.2	35	0.8
COc1cccc(N2CCN(C(=O)C3C4C=CC5(CN(Cc6ccccc6Cl)C(=O)C35)O4)CC2)c1 (stereo not drawn)	22	0.4	1.6	62*	0.8
COc1ccc(CC2CCOC2=O)cc1 (stereo not drawn)	76*	1	0.9	3	0.2
COC(=O)c1c(C)oc2ccc(NS(=O)(=O)c3cccs3)cc12	97*	0.1	1.1	92*	0
O=C(Nc1sccc1C(=O)NCc1ccco1)c1cccnc1	24	0.1	1.4	90*	0.8
Cn1c(=O)c2c(ncn2CC(=O)Nc2ccccc2)n(C)c1=O	9	1	0.9	2	0.9
CCN(CC)S(=O)(=O)c1ccc(C(=O)OCC(=O)N2CCN(C(=O)c3ccco3)CC2)cc1	15	0	1.5	96*	0.8
CCOC(=O)N1CCN(C(=O)CN2C(=O)COc3ccc(C(C)(C)C)cc32)CC1	-5	1	1.4	5	1.1
COc1cccc(NC(=O)N2CCN(c3ccc(C(F)(F)F)cn3)CC2)c1	-1	1	1.1	4	1
c1ccc(N2CCN(c3nc(-c4ccccn4)nc4ccccc34)CC2)cc1	32	0.4	1.4	59*	0.7
CCOC(=O)C1=C(CS(=O)(=O)c2ccccc2)NC(=O)NC1c1ccccc1OCC (stereo not drawn)	30	0.8	1.1	17	0.7
